LDHA inh: blocks human lactate dehydrogenase A. P00338. purified LDHA, NADH/diaphorase-resazurin fluorescence; active compounds read low. activity change, % (values are at about 110 or 230 µM). 0.15% of 480,000 active. AID 1347041; in the data active = activity change below about -30%; inconclusive = mostly about -25% to -30%;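 also: plate controls were DMSO wells for no effect and wells without enzyme for full effect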
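LDH5 2 nM; NADH 0.06 mM, pyruvate 0.2 mM; 200 mM Tris pH 7.4, EDTA, Tween-20; 5 min RT. Detection: diaphorase 0.133 mg/mL + resazurin 37 µM, fluorescence ex540/em590 at 0 and 20 min; normalized to enzyme-free and DMSO wells.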
VP16 counter: inhibits Gal4-VP16 luciferase reporter, ROR gamma counter-screen; Drosophila S2 Gal4-VP16 UAS-luciferase, luminescence, 20 h; Potency, µM (highest dose often 53.6 µM), inactives show at the highest dose activity, negative = inhibition, most hits filed as inhibitors; 3.5% of 310,000 active; AID 2546;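 also: Gal4-VP16 expression switched on by copper sulfate through the metallothionein promoter; potency is read from the fitted curve at half-maximal effect; nearly all actives have a fitted effect of over 50% in size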
RORgamma inh: blocks mouse ROR gamma transcriptional activity; AID 2551; Potency, µM (titrated, usually from 53.6 µM), without a hit: at the highest dose activity change, negative = inhibition, usual class: inhibitors; 5.4% of 310,000 active; Drosophila S2 Gal4-RORgamma UAS-luciferase reporter, 20 h; also: potency is read from the fitted curve at half-maximal effect; nearly all actives have a fitted effect of over 60% in size
Target sequence (P51450 whole entry, looked up, the tested form may be a part): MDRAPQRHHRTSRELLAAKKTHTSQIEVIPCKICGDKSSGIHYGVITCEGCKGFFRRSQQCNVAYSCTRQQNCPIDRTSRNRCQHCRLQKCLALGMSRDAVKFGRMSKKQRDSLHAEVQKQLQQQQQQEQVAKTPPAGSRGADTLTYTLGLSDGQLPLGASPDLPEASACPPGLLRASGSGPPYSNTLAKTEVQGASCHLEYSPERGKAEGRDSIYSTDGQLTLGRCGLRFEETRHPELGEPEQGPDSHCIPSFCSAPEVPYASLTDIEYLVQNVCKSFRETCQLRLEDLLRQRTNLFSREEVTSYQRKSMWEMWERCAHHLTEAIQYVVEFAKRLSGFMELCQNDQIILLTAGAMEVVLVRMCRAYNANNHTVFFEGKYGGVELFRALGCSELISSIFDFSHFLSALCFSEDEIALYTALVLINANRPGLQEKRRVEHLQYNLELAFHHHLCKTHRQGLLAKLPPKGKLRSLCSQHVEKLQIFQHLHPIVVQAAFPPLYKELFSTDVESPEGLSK
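Stable Schneider cell line, Gal4 DNA-binding domain fused to ROR gamma, UAS-luciferase. Cmpd 1 hr RT → CuSO4 700 uM final → 20 hr RT → luciferase reagent 10 min → luminescence.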
IL1B secr inh: blocks inflammasome-driven IL-1 beta release. activity change, % at 57.5 µM. THP-1 LPS/ATP IL-1B secretion, AlphaLISA, 16 h; active compounds read low. 4.7% of 360,000 active; in the data active = activity change below about -50%; inconclusive = mostly about -30% to -49%
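Secreted IL-1B measured by AlphaLISA bead assay after 16 h compound exposure of THP-1 cells; compounds (final up to 57.5 uM) added 1 h before LPS (250 ng/mL) and ATP (1.25 mM) stimulation; lower signal means less secretion.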
DT40 TDP1 CPT: DT40-hTDP1 cell growth loss with CPT; 12% of 420,000 active; Potency, µM (top dose mostly 46.2 µM), inactives show top-dose activity change, negative = growth inhibition, actives largely listed as inhibitors; chicken DT40 Tdp1-/-;hTDP1 cells + 20 nM CPT, ATP luminescence, 48 h; AID 686979; also: potency is read from the fitted curve at half-maximal effect; nearly all actives have a fitted effect of over 55% in size
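Cell growth measured by CellTiter-Glo luminescence after a minimum 48 h, 37 C compound exposure with 20 nM CPT in Tdp1-knockout DT40 cells stably expressing hTDP1, seeded 400/well; qHTS titration format.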
DT40 TDP1 no CPT: qHTS for Inhibitors of human tyrosyl-DNA phosphodiesterase 1 (TDP1): qHTS in cells in absence of CPT; 15% of 420,000 active; DT40 Tdp1-/- hTDP1 cells, no CPT, ATP luminescence, 48 h; Potency, µM (highest dose often 46.2 µM), without a hit: top-dose activity change, negative = growth inhibition, usual class: inhibitors; also: potency is read from the fitted curve at half-maximal effect; nearly all actives have a fitted effect of over 55% in size
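A cellular qHTS used chicken DT40 cells lacking endogenous Tdp1 but carrying stably transfected human TDP1. Compounds were applied without camptothecin, and cell growth kinetics were judged by ATP-dependent luminescence after ≥48 hr.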
Active calls of the source: *; ? = inconclusive; / = no result given; [ ] = remark or other dose. Rows were chosen to be rich in hits. Some 18% of all compounds tested hit in one or more screens of this group. Unless noted, calls follow the shape of the dose curve; as a rule, active = well fitted curve in the direction sought with a large enough effect; inconclusive = small, poorly fitted or top-dose-only effect, or another doubt; inactive = no such curve, though single readings can be large; an effect the other way counts as inactive or inconclusive. Unless noted, % is scaled to controls: 0 for no effect and ±100 for the full control effect.

SMILES | LDHA inh | VP16 counter | RORgamma inh | IL1B secr inh | DT40 TDP1 CPT | DT40 TDP1 no CPT
Cc1cccc(C(=O)NC(CC(=O)O)c2ccc(C(C)(C)C)cc2)c1 (stereo unspecified) | 1 | / | / | / | / | /
COc1ccccc1Oc1coc2cc(OCc3cccc(Cl)c3)ccc2c1=O | -4 | / | / | / | / | /
CCCCCC1c2cc(c(O)cc2O)C(CCCCC)c2cc(c(O)cc2O)C(CCCCC)c2cc(c(O)cc2O)C(CCCCC)c2cc1c(O)cc2O (stereo unspecified) | 8 | / | / | / | / | /
O=C(c1ccc(F)cc1F)N1CCCC(c2nc(-c3ccc(F)cc3)no2)C1 (stereo unspecified) | -4 | -2% | ? | -21 | ? | 18µM*
Cc1cccc(OCC(=O)Nc2cc(NC(=O)COc3cccc(C)c3C)cc(C(=O)O)c2)c1C | -4 | / | / | 4 | -19% | -26%
COC(=O)c1ccc2c(c1)CCN2 | 5 | / | / | / | / | /
COc1ccnc(CSC(N)=Nc2ccccc2C(F)(F)F)c1 | -3 | -16% | ? | 3 | 26µM* | 15µM*
CCOC(=O)C1C(=O)C=C(c2cccs2)CC1c1ccccc1 (stereo unspecified) | -3 | -67% | 0% | -11 | ? | 16µM*
C=CCSc1cc(C)nc2c(-c3ccc(Cl)cc3)c(C)nn12 | -4 | ? | 20µM* | -6 | -29% | ?
O=C(NCc1nnc(SCc2ccc(F)cc2)n1-c1ccccc1)C12CC3CC(CC(C3)C1)C2 | -6 | ? | -3% | -79* | 16µM* | 5.8µM*
CC(=O)C1=C(O)C(=O)N(c2cc(C(C)(C)C)on2)C1c1ccc(Br)cc1 (stereo unspecified) | 10 | 7% | 43% | 36 | ? | ?
O=S(=O)(NCCc1ccccc1)c1cnc(Cl)c(Br)c1 | 1 | / | / | -90* | -12% | -13%
Cc1nc(C)c(C(=O)C2=C(O)C(=O)N(CCN3CCOCC3)C2c2ccc(Cl)cc2)s1 (stereo unspecified) | -6 | / | / | / | / | /
Cc1oc(-c2ccccc2)nc1CNC(=O)Nc1ccc(F)cc1 | -9 | / | / | / | / | /
CC(C)N(Cc1ccccc1)C(=O)COc1ncnc2c(Cl)cc(Cl)cc12 | 7 | / | / | / | / | /
O=C(Nc1ccc2c(c1)CCC2)c1cnn2c1NC(c1ccco1)CC2C(F)(F)F (stereo unspecified) | -1 | -1%[0.365 µM] | ? | -5 | 12µM* | -58%
NC(=O)c1c(NC(=O)CN2CCCC2)sc2c1CCCC2 | -4 | -10% | ? | -3 | 9.2µM* | 16µM*
CC(C)c1ccc(NC(=O)C2CCN(S(=O)(=O)c3ccc4c(c3)C(C)(C)C(=O)N4C)CC2)cc1 | -6 | -1% | ? | 50 | 16µM* | ?
COc1ccc(OC)c(-c2cc(C3CCN(c4cc(Cl)nc(N)n4)CC3)[nH]n2)c1 | 1 | -5% | 28% | -6 | 13µM* | 21µM*
O=[N+]([O-])c1cc(-c2csc(NCCc3nc4cc(Cl)c(Cl)cc4n3CCCO)n2)ccc1Cl | 0 | / | / | ? | 16µM* | ?
C=C(C)CN1CCN(c2nc3c(c(=O)[nH]c(=O)n3C)n2Cc2ccccc2F)CC1 | -3 | / | / | / | / | /
N#CC(=C1NC(=O)c2ccccc21)c1nc2ccccc2n1CCO | -1 | / | / | -74* | ? | 8.2µM*
Cc1ccccc1NC(=O)c1c(NC(=O)COCC(=O)O)sc2c1CCCCC2 | -15 | / | / | / | / | /
COc1ccc(N=Cc2nc(-c3ccccc3)oc2OC(=O)c2ccccc2)cc1 | 1 | ? | -14% | 0 | 21µM* | 23µM*
O=C(CSc1nnnn1-c1ccc(Cl)cc1)Nc1cccnc1Cl | -3 | ? | ? | 8 | 23µM* | ?
SMILES | LDHA inh | VP16 counter | RORgamma inh | IL1B secr inh | DT40 TDP1 CPT | DT40 TDP1 no CPT
COc1ccc(Br)cc1Cn1nnc(C(=O)Nc2cccc(SC)c2)c1N | -5 | / | / | / | 16µM* | 23µM*
COc1ccc(C(=O)Nc2nc(-c3nnn(-c4cc(OC)ccc4OC)c3C)ns2)cc1 | 2 | / | / | / | 16µM* | 16µM*
CCc1ccc(CC)c(C(=O)Cn2cnc3c2c(=O)n(C)c(=O)n3C)c1 | 6 | / | / | / | / | /
COC(=O)c1c(N2C(=O)CC(Sc3ccccc3C(=O)O)C2=O)sc2c1CCCC2 (stereo unspecified) | -4 | -12% | -5% | 13 | ? | 7.3µM*
CCn1c(=O)cc(SCC(=O)NCc2ccc(Cl)cc2)c2ccccc21 | 1 | / | / | / | 10µM* | 21µM*
C=C(C)CC1(Nc2ccccc2C)CCCCC1 | 8 | / | / | / | / | /
Cc1cc(C)c2nc(-c3cccc(Cl)c3)c(C)c(C(=O)NC3CCCCC3)c2c1 | 0 | / | / | / | / | /
N#CC12COC3(CCCCC3C1(C#N)C#N)OC2=N (stereo unspecified) | -4 | 2% | 27% | -21 | 2.3µM* | 2.6µM*
COc1ccc(NS(=O)(=O)c2cccc(C(=O)N3CCN(Cc4ccc5c(c4)OCO5)CC3)c2)cc1 | -4 | / | / | -25 | 26µM* | ?
CC(=O)N1c2ccc(S(=O)(=O)NCC3CCC(C(=O)NC4CCCCC4C)CC3)cc2CC1C (stereo unspecified) | -2 | -5% | ? | 42 | ? | ?
COc1ccc(CCNC(=O)C(C)n2nc(C)c3sc4ccccc4c3c2=O)cc1OC (stereo unspecified) | -4 | / | / | / | 15µM* | 18µM*
Cc1c(C(=O)Nc2cccc(C#N)c2)sc2nc3n(c(=O)c12)CCCCC3 | -5 | / | / | / | 16µM* | 13µM*
O=C(Nc1ccc2c(c1)OCCO2)c1cccc(Br)c1 | -8 | -4% | 8% | -54* | 7% | -23%
Cc1cccc(N(C)c2nc3ccc(C)cc3n3cnnc23)c1 | -1 | / | / | / | ? | 16µM*
Cc1cccc(C)c1OCC(=O)Nc1cccc(S(=O)(=O)N2CCCC2)c1 | 2 | / | / | -25 | ? | 13µM*
CCOC(=O)c1ccccc1NC(=O)c1cccc(N2CCCCS2(=O)=O)c1 | -14 | / | / | / | / | /
COc1cccc(-n2cc(C(=O)NC(C)C)c3ccccc3c2=O)c1 | -12 | -1% | 8% | 26 | 5% | -2%
CCOC(=O)c1ccc(-n2c(CN3CCC(C(N)=O)CC3)nc3ccc([N+](=O)[O-])cc3c2=O)cc1 | 0 | 0% | -11% | 0 | ? | -11%
CCCN(C(=O)COc1cc(=O)n(CC)c2ccccc12)c1ccc(C(C)C)cc1 | -3 | / | / | / | 16µM* | 10µM*
Cc1cc(=O)oc2ccc(OCC(=O)Nc3ccc4c(c3)OCCO4)cc12 | -3 | / | / | / | / | /
COCCn1c(SCc2nc(-c3ccc(Br)cc3)no2)nc2ccsc2c1=O | 5 | / | / | / | / | /
